{"source": "ChEMBL document CHEMBL1201862", "about": "“PubChem BioAssay data set” (2004)", "note": "Several values for one entry are separate records, joined by “and”; a condition that tells them apart may be missing. Equal entries are not always repeated.", "data": [{"experiment": "A High Throughput Confirmatory Assay used to Identify Novel Compounds that Inhibit Mycobacterium Tuberculosis in the absence of Glycerol using Purified and Synthesized Compounds (7).; call rule not given here", "type": "functional", "values": [{"smiles": "CC1CCN(C(=O)c2ccc(CNc3c(N4CCCC4)c(=O)c3=O)cc2)CC1", "IC90": "> 100 µM (active)"}, {"smiles": "CC(C)OC(=O)CSc1ncnc2c1cnn2-c1ccccc1", "IC90": "> 100 µM (active)"}, {"smiles": "O=C(NCCc1ccc(Cl)cc1)C1CCC(CNc2c(N3CCCCC3)c(=O)c2=O)CC1", "note": "(stereo not drawn)", "IC90": "> 100 µM (active)"}, {"smiles": "CC1CCCN(C(=O)c2ccc(CNc3c(N4CCCCC4)c(=O)c3=O)cc2)C1", "note": "(stereo not drawn)", "IC90": "> 100 µM (active)"}, {"smiles": "CC(=O)c1ccc(NC(=O)c2ccc(CNc3c(N4CCOCC4)c(=O)c3=O)cc2)cc1", "IC90": "> 100 µM (active)"}, {"smiles": "CC1CC(C)CN(C(=O)C2CCC(CNc3c(N4CCCCC4)c(=O)c3=O)CC2)C1", "note": "(stereo not drawn)", "IC90": "> 75 µM (active) and > 100 µM (active)"}, {"smiles": "O=C(C1CCC(CNc2c(N3CCCCC3)c(=O)c2=O)CC1)N1CCCCC1", "note": "(stereo not drawn)", "IC90": "> 100 µM (active)"}, {"smiles": "CC1CCCN(C(=O)C2CCC(CNc3c(N4CCCCC4)c(=O)c3=O)CC2)C1", "note": "(stereo not drawn)", "IC90": "> 100 µM (active)"}, {"smiles": "O=C(c1ccc(CNc2c(N3CCCC3)c(=O)c2=O)cc1)N1CC=C(c2ccccc2)CC1", "IC90": "> 68.8 µM (active) and > 79.4 µM (active)"}, {"smiles": "CC1CC(C)CN(C(=O)c2ccc(CNc3c(N4CCCC4)c(=O)c3=O)cc2)C1", "note": "(stereo not drawn)", "IC90": "> 100 µM (active)"}, {"smiles": "O=C(c1ccc(CNc2c(N3CCCC3)c(=O)c2=O)cc1)N1CCc2ccccc2C1", "IC90": "> 100 µM (active)"}, {"smiles": "O=C(NCCc1ccc(Cl)cc1)c1ccc(CNc2c(N3CCOCC3)c(=O)c2=O)cc1", "IC90": "> 100 µM (active)"}, {"smiles": "COc1ccc(N2CCN(C(=O)c3ccc(CNc4c(N5CCOCC5)c(=O)c4=O)cc3)CC2)cc1", "IC90": "> 100 µM (active)"}]}]}
